# According to PubChem BioAssay (NCATS):
# Where “and” joins values, the source holds several entries; their conditions need not be identical. Equal values may be shown once. Records with an inconclusive call do not appear. A call without a number means that no potency is given here. Calls of active or inactive are those of the source. Calls come from the whole dose curve; as a rule, active = well fitted curve in the direction sought with a large enough effect; inconclusive = small, poorly fitted or top-dose-only effect, or another doubt; inactive = no such curve, though single readings can be large; an effect the other way counts as inactive or inconclusive.
# Legend:
# [1] = qHTS for Inhibitors of Ubiquitin-specific Protease USP2a Using CHOP2 as the Reporter: K633 Counterscreen (AID 652168); details: No-enzyme DiUb K48 IQF substrate fluorescence interference, kinetic; series mostly up to 57.5 µM
# Summary of the method: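 Cell-free interference counterscreen without USP2a: compounds pinned into enzyme-free buffer (20 mM Tris pH 8, 2 mM beta-mercaptoethanol, 0.05% Chaps), then DiUb K48-4IQF substrate added (100 nM stock); fluorescence read kinetically, Ex 525/Em 598.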
# [2] = qHTS for Inhibitors of Ubiquitin-specific Protease USP2a Using CHOP2 as the Reporter: Cytotox Assay (AID 652170); details: HCT116 viability, CellTiter-Glo luminescence, 72 h; series mostly up to 46.1 µM; note: nearly all actives have a fitted effect of over 70% in size; note: potency is the fitted concentration of half-maximal effect
# Summary of the method: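 HCT116 human colon cancer cells, 600 per well in DMEM with 10% FBS, exposed to compounds for 72 hr at 37 deg C. ATP measured by CellTiter-Glo luminescence, normalized to DMSO cells and no-cell background.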
# [3] = molecular target: Ubiquitin carboxyl-terminal hydrolase 2 (Homo sapiens) (UniProt O75604); assay: qHTS for Inhibitors of Ubiquitin-specific Protease USP2a Using CHOP2 as the Reporter: K484 Substrate (AID 652173); details: USP2 cleavage of DiUb K48 IQF substrate, fluorescence; series mostly up to 57.5 µM;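 note: cleavage of internally quenched K48 di-ubiquitin substrate measured as rising fluorescence over time; nearly all actives have a fitted effect of over 70% in size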; note: potency is the fitted concentration of half-maximal effect
# Summary of the method: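 USP2 (dispensed at 5 nM) was pinned with compounds, then DiUb K48 internally quenched fluorescent substrate (dispensed at 100 nM) was added. The buffer was 20 mM Tris pH 8, 2 mM beta-mercaptoethanol and 0.05% CHAPS. Cleavage was read kinetically as rising fluorescence, Ex 525/Em 598.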
# [4] = molecular target: Tyrosine-protein kinase Yes (Homo sapiens) (UniProt P07947); assay: qHTS for small molecule inhibitors of Yes1 kinase: Primary Screen (AID 686947); details: Yes1 kinase biochemical qHTS inhibition; series mostly up to 76.9 µM; note: nearly all actives have a fitted effect of over 60% in size; note: potency is the fitted concentration of half-maximal effect
# Summary of the method: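 ADP-Glo luminescence readout; final 4 nM Yes1, 0.1 mM ATP, 0.3 mg/mL poly(E4Y), Tris pH 7.5, MgCl2, DTT, Brij-35. 20 min compound preincubation, 60 min reaction at RT. Normalized to DMSO wells with and without enzyme.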
# [5] = qHTS for small molecule inhibitors of Yes1 kinase: Counter Assay (AID 686950); details: series mostly up to 76.9 µM;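 note: no kinase present so only ADP-Glo detection of a fixed ADP amount is tested; luminescence from ADP-Glo reporting ADP in a fixed ATP and ADP mixture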
# Summary of the method: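 Enzyme-free ADP-Glo interference check: compounds were preincubated 20 min in buffer, then an ATP/ADP mix (0.08 mM ATP, 0.02 mM ADP final) was added for 60 min at room temperature before two-step ADP-Glo luminescence detection.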
# Tyrosine-protein kinase Yes (Homo sapiens), sequence (P07947 whole entry, looked up): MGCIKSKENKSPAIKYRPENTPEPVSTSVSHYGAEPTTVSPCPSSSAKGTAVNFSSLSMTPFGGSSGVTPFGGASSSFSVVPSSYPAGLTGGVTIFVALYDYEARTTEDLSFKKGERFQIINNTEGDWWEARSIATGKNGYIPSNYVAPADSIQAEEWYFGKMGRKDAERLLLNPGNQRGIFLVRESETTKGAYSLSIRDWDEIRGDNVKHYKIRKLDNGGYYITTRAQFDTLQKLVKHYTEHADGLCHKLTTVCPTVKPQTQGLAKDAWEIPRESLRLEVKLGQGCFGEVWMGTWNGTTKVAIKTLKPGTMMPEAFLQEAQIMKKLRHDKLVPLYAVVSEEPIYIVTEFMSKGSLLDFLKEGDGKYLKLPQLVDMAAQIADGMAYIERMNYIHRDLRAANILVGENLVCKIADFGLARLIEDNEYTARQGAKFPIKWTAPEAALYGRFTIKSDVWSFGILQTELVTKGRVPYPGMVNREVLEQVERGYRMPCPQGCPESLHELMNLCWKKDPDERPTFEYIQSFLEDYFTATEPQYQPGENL
# Ubiquitin carboxyl-terminal hydrolase 2 (Homo sapiens), sequence (O75604 whole entry, looked up): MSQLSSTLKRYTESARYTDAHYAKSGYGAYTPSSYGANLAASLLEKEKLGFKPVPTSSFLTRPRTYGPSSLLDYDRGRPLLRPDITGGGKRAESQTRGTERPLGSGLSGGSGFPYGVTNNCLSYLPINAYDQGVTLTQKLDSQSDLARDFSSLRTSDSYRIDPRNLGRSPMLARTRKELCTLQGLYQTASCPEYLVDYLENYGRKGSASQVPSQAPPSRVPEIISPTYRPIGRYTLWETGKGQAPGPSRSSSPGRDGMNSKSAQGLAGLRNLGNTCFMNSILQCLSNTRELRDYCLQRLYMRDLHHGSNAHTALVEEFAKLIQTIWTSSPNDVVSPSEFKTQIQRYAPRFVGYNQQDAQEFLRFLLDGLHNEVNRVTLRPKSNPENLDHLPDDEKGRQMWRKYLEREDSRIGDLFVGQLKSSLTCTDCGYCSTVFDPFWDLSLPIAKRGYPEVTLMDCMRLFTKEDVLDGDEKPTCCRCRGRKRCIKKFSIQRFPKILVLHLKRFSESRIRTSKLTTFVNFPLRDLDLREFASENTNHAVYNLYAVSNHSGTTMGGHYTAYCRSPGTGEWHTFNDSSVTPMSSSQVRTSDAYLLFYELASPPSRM
smiles,measurement,setting,value
Cc1ccc(S(=O)(=O)Nc2cnccc2C(=O)Nc2nc(-c3ccc(Cl)cc3)cs2)cc1,outcome,[1],inactive
same,Potency,[2],23.5 µM (active)
same,Potency,[3],2.17 µM (active)
Cc1cc(S(=O)(=O)Nc2cnccc2C(=O)Nc2nc(-c3ccccc3)cs2)c(C)o1,outcome,[1],inactive
same,Potency,[2],23.5 µM (active)
same,Potency,[3],3.43 µM (active)
O=C(Nc1nc(-c2ccccc2)cs1)c1ccncc1NS(=O)(=O)c1ccc(F)c(F)c1,outcome,[1],inactive
same,Potency,[2],inactive
same,Potency,[3],2.17 µM (active)
O=C(Nc1nc(-c2ccccc2)cs1)c1ccncc1NS(=O)(=O)c1ccc(F)cc1F,outcome,[1],inactive
same,Potency,[2],inactive
same,Potency,[3],3.06 µM (active)
Cc1ccc(S(=O)(=O)Nc2cnccc2C(=O)Nc2nc(-c3ccc4c(c3)CCCC4)cs2)cc1,outcome,[1],inactive
same,Potency,[2],20.9 µM (active)
same,Potency,[3],2.17 µM (active)
N#Cc1ccccc1S(=O)(=O)Nc1cnccc1C(=O)Nc1nc(-c2ccccc2)cs1,outcome,[1],inactive
same,Potency,[2],inactive
same,Potency,[3],7.69 µM (active)
O=S(=O)(Nc1nccs1)c1ccc(Nc2nc(-c3ccc(F)cc3)cs2)cc1,outcome,[1],inactive
same,Potency,[2],inactive
same,Potency,[3],3.06 µM (active) and 9.68 µM (active)
Cc1ccccc1S(=O)(=O)Nc1cnccc1C(=O)Nc1nc(-c2ccccc2)cs1,outcome,[1],inactive
same,Potency,[2],18.7 µM (active)
same,Potency,[3],2.43 µM (active)
Cc1ccc(S(=O)(=O)Nc2cnccc2C(=O)Nc2nc(-c3ccccc3Cl)cs2)cc1,outcome,[1],inactive
same,Potency,[3],1.72 µM (active)
Cc1ccc(-c2cc(C(=O)Nc3ccc(C(N)=O)cc3)c3ccccc3n2)cc1C,outcome,[1],inactive
same,Potency,[3],21.7 µM (active)
O=C(Nc1nc(-c2ccccc2)cs1)c1ccncc1NS(=O)(=O)c1ccc2c(c1)CCC2,outcome,[1],inactive
same,Potency,[3],1.93 µM (active)
Cc1ccc(S(=O)(=O)Nc2cnccc2C(=O)Nc2nc(-c3cccc(Cl)c3)cs2)cc1,outcome,[1],inactive
same,Potency,[2],23.5 µM (active)
same,Potency,[3],2.17 µM (active)
COc1ccc(S(=O)(=O)Nc2cnccc2C(=O)Nc2nc(-c3ccccc3)cs2)cc1,outcome,[1],inactive
same,Potency,[2],inactive
same,Potency,[3],3.85 µM (active)
O=S(=O)(Nc1nccs1)c1ccc(Nc2nc(-c3ccc(Cl)c(Cl)c3)cs2)cc1,outcome,[1],inactive
same,Potency,[2],inactive
same,Potency,[3],27.3 µM (active)
Cc1ccc(S(=O)(=O)Nc2cnccc2C(=O)Nc2nc(-c3cccc(F)c3)cs2)cc1,outcome,[1],inactive
same,Potency,[2],20.9 µM (active)
same,Potency,[3],1.37 µM (active)
O=C(Nc1nc(-c2ccccc2)cs1)c1ccncc1NS(=O)(=O)c1c(F)cc(F)cc1F,outcome,[1],inactive
same,Potency,[2],inactive
same,Potency,[3],3.43 µM (active)
Cc1ccc(-c2csc(Nc3ccc(S(=O)(=O)Nc4nccs4)cc3)n2)cc1C,outcome,[1],inactive
same,Potency,[2],inactive
same,Potency,[3],4.32 µM (active)
Cc1ccc(S(=O)(=O)Nc2cnccc2C(=O)Nc2ccc(C#N)cc2)cc1,outcome,[1],inactive
same,Potency,[2],inactive
same,Potency,[3],21.7 µM (active)
Nc1cccc(S(=O)(=O)Nc2cnccc2C(=O)Nc2nc(-c3ccccc3)cs2)c1,outcome,[1],inactive
same,Potency,[2],inactive
same,Potency,[3],13.7 µM (active)
Cc1ccc(S(=O)(=O)Nc2cnccc2C(=O)Nc2nc(-c3ccccc3F)cs2)cc1,outcome,[1],inactive
same,Potency,[3],2.17 µM (active)
Cc1ccc(S(=O)(=O)Nc2cnccc2C(=O)Nc2nc(-c3ccco3)cs2)cc1,outcome,[1],inactive
same,Potency,[3],4.32 µM (active)
COc1ccc(-c2csc(NC(=O)c3ccncc3NS(=O)(=O)c3ccc(C)cc3)n2)cc1,outcome,[1],inactive
same,Potency,[3],2.17 µM (active)
Cc1ccc(S(=O)(=O)Nc2ncccc2C(=O)Nc2nc(-c3ccccc3)cs2)cc1,outcome,[1],inactive
same,Potency,[3],3.43 µM (active)
Cc1ccc(S(=O)(=O)Nc2cnccc2C(=O)Nc2nc(-c3cc(Br)cs3)cs2)cc1,outcome,[1],inactive
same,Potency,[3],2.17 µM (active)
O=C(Nc1ccc(S(=O)(=O)Nc2nccs2)cc1)c1ccnc2ccccc12,outcome,[1],inactive
same,Potency,[2],inactive
same,Potency,[3],21.7 µM (active)
Cc1ccc(C(=O)Nc2ccc(S(=O)(=O)Nc3nccs3)cc2)cc1C,outcome,[1],inactive
same,Potency,[2],inactive
same,Potency,[3],24.3 µM (active)
Cc1ccc(-c2cc(C(=O)Nc3ccc([N+](=O)[O-])cc3)c3ccccc3n2)cc1C,outcome,[1],inactive
same,Potency,[3],13.7 µM (active)
O=C(Nc1ccc(S(=O)(=O)Nc2ncc(-c3ccccc3)s2)cc1)c1ccc2ccccc2c1,outcome,[1],inactive
same,Potency,[2],inactive
same,Potency,[3],3.06 µM (active)
Cc1ccc(S(=O)(=O)Nc2cnccc2C(=O)Nc2ccc3ccccc3c2)cc1,outcome,[1],inactive
same,Potency,[3],6.11 µM (active)
O=C(Nc1nc(-c2ccc(F)cc2)cs1)c1ccncc1NS(=O)(=O)c1ccccc1Cl,outcome,[1],inactive
same,Potency,[2],inactive
same,Potency,[3],3.06 µM (active)
COc1cccc(-c2csc(NC(=O)c3ccncc3NS(=O)(=O)c3ccc(C)cc3)n2)c1,outcome,[1],inactive
same,Potency,[3],1.72 µM (active)
CCN(CC)C(=O)C1CCC(C(=O)Nc2ccc([S+](=O)([O-])Nc3nccs3)cc2)CC1 (stereo not drawn),outcome,[1],inactive
same,Potency,[2],inactive
same,Potency,[3],inactive
Cc1cccc(S(=O)(=O)Nc2cnccc2C(=O)Nc2nc(-c3ccccc3)cs2)c1,outcome,[1],inactive
same,Potency,[3],2.73 µM (active)
CCC(=O)OC1CCC(C(=O)Nc2ccc([S+](=O)([O-])Nc3nccs3)cc2)CC1 (stereo not drawn),outcome,[1],inactive
same,Potency,[2],inactive
same,Potency,[3],inactive
Cc1ccc(S(=O)(=O)Nc2cnccc2C(=O)Nc2nc(-c3cc4ccccc4o3)cs2)cc1,outcome,[1],inactive
same,Potency,[3],1.93 µM (active)
Cn1cnc(S(=O)(=O)Nc2cnccc2C(=O)Nc2nc(-c3ccccc3)cs2)c1,outcome,[1],inactive
same,Potency,[2],inactive
same,Potency,[3],19.3 µM (active)
Cc1ccc(S(=O)(=O)Nc2cnccc2C(=O)Nc2cccc3ccccc23)cc1,outcome,[1],inactive
same,Potency,[3],7.69 µM (active)
CC(C)Cc1ccc(-c2csc(Nc3ccc(S(=O)(=O)Nc4nccs4)cc3)n2)cc1,outcome,[1],inactive
same,Potency,[2],inactive
same,Potency,[3],5.44 µM (active)
O=C(Nc1nc(-c2ccc(F)cc2)cs1)c1ccncc1NS(=O)(=O)c1ccc(F)cc1,outcome,[1],inactive
same,Potency,[2],inactive
same,Potency,[3],4.85 µM (active)
Cc1ccc(-c2cc(C(=O)Nc3ccc(Cl)cc3)c3ccccc3n2)cc1C,Potency,[2],inactive
Cc1ccc(S(=O)(=O)Nc2cnccc2C(=O)Nc2nc(-c3ccccc3)cs2)cc1,outcome,[1],inactive
same,Potency,[2],18.7 µM (active)
same,Potency,[3],2.17 µM (active) and 1.72 µM (active)
Cc1ccc(S(=O)(=O)Nc2cc([N+](=O)[O-])ccc2C(=O)Nc2nc(-c3ccccc3)cs2)cc1,outcome,[1],inactive
same,Potency,[2],5.26 µM (active)
same,Potency,[3],0.968 µM (active)
O=C(Nc1nc(-c2ccccc2)cs1)c1ccncc1NS(=O)(=O)c1ccc2ccccc2c1,outcome,[1],inactive
same,Potency,[3],1.37 µM (active)
O=C(Nc1nc(-c2ccccc2)cs1)c1ccncc1NS(=O)(=O)c1ccc(-c2ccccc2)cc1,outcome,[1],inactive
same,Potency,[3],1.53 µM (active)
Cc1ccc(S(=O)(=O)Nc2cnccc2C(=O)Nc2nc(-c3ccc(C)c(C)c3)cs2)cc1,outcome,[1],inactive
same,Potency,[3],2.73 µM (active)
CC(C)(C)NC(=O)N1CCC(C(=O)Nc2ccc([S+](=O)([O-])Nc3nccs3)cc2)CC1,outcome,[1],inactive
same,Potency,[2],inactive
same,Potency,[3],inactive
CCCOC1CCC(C(=O)Nc2ccc([S+](=O)([O-])Nc3nccs3)cc2)CC1 (stereo not drawn),outcome,[1],inactive
same,Potency,[2],inactive
same,Potency,[3],inactive
Cc1c2ccc(N(C)c3ccnc(Nc4cccc(S(N)(=O)=O)c4)n3)cc2nn1C,Potency,[4],0.519 µM (active)
same,outcome,[5],inactive
COc1cccc(-n2ncc3c(NN=Cc4ccc(S(C)(=O)=O)cc4)ncnc32)c1,Potency,[4],0.0923 µM (active)
same,outcome,[5],inactive
COC(=O)Nc1nc2ccc(Oc3ccc(NC(=O)Nc4ccccc4)cc3)cc2[nH]1,Potency,[4],inactive
same,outcome,[5],inactive
CC(C)c1ccc2c(N=Nc3ccc(S(N)(=O)=O)cc3)c(O)[nH]c2c1,Potency,[4],inactive
same,outcome,[5],inactive
Nc1nc(-c2ccc(F)cc2)c(-c2ccc3ncccc3n2)s1,Potency,[4],0.463 µM (active)
same,outcome,[5],inactive
CCCNc1cccc(-n2ncc3c(NN=Cc4ccncc4)ncnc32)c1,Potency,[4],0.0328 µM (active)
same,outcome,[5],inactive
O=C1NC(=O)C(c2cccc(Cl)c2)=C1Nc1ccc(O)c(Cl)c1,Potency,[4],9.23 µM (active)
same,outcome,[5],inactive
O=C1NC(=O)C(c2ccccc2Cl)=C1Nc1cccc(O)c1,Potency,[4],8.23 µM (active)
same,outcome,[5],inactive
CS(=O)(=O)Nc1ccc(N=Cc2c(O)[nH]c3ccccc23)cc1,Potency,[4],3.68 µM (active)
same,outcome,[5],inactive
COc1ccc2ncnc(Nc3ccc(OCc4ccccc4)cc3)c2c1,Potency,[4],0.733 µM (active)
same,outcome,[5],inactive
NS(=O)(=O)c1cccc(-c2ccc3c(NC(=O)C4CC4)n[nH]c3c2)c1,Potency,[4],4.12 µM (active)
same,outcome,[5],inactive
Cc1cc(-c2ccco2)cc(C)c1C=Cc1cncc(-c2nn[nH]n2)c1,Potency,[4],1.04 µM (active)
same,outcome,[5],inactive
Cc1ccc(C(=O)NC2CCCCC2)cc1-c1ccc(C(=O)NCC2CC2)cc1,Potency,[4],inactive
same,outcome,[5],inactive
O=C(Nc1n[nH]c2nc(-c3ccc(O)cc3)c(Br)cc12)C1CC1,Potency,[4],1.64 µM (active)
same,outcome,[5],inactive
COc1cc(C=NNc2ncnc3c2cnn3-c2ccccc2)ccc1O,Potency,[4],0.292 µM (active)
same,outcome,[5],inactive
O=C1NC(=O)C(c2cccc(Cl)c2)=C1Nc1ccc(Cl)c(C(=O)O)c1,Potency,[4],inactive
same,outcome,[5],inactive
O=C1N=c2ccc(N=Cc3c(O)[nH]c4ccccc34)cc2=N1,Potency,[4],2.92 µM (active)
same,outcome,[5],inactive
N#Cc1c(NC(=O)c2ccc(F)cc2)sc2c1CCCC2,Potency,[4],inactive
same,outcome,[5],inactive
COc1cc(Nc2ncc3c(C)nc(-c4cccc(C(F)(F)F)c4)n3n2)cc(OC)c1OC,Potency,[4],0.582 µM (active)
same,outcome,[5],inactive
COc1cccc(C=NNc2ncnc3c2cnn3-c2cccc(OC)c2)c1,Potency,[4],7.33 µM (active)
same,outcome,[5],inactive
CN1CCC(C(=O)Nc2n[nH]c3nnc(-c4ccccc4)cc23)CC1,Potency,[4],13 µM (active)
same,outcome,[5],inactive
c1ccc(-c2[nH]ncc2-c2ccnc(-c3ccc(OCCn4ccnc4)cc3)c2)nc1,Potency,[4],4.63 µM (active)
same,outcome,[5],inactive
NS(=O)(=O)c1ccc(N=Nc2c(O)[nH]c3ccc(C(=O)NCCCn4ccnc4)cc23)cc1,Potency,[4],2.6 µM (active)
same,outcome,[5],inactive
